Shown are actives, neighbours in structure and some others; about 1.8% of the full set was active somewhere.
VLA-4 inh: inhibition in human VLA-4 binding assay, primary screen, VLA-4 allosteric modulator project, MLPCN library, flow cytometry, VLA-4 expressing cells | ligand binding flow cytometry | AID 2557, 2010 | inhibition, % (about 7 µM as worked out from the volumes in the protocol) | 0.2% of 330,000 active; in the data active = inhibition above about 50%
MIN6 prolif: inducers of MIN6 beta-cell proliferation, primary screen, ATP luminescence, uHTS; MIN6 cells proliferation, ATPlite luminescence, 48 h; cells starved in 0.2% serum; 100% = growth in 10% serum; proliferation, % at 10 µM; 0.29% of 330,000 active; AID 2380, 2010;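 active = compounds whose signal lies at least 3.5 SD above the mean of all wells on their plate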;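 also: 0% = DMSO-treated cells in low-serum medium and 100% = 10% serum control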
APOBEC3A inh: APOBEC3A ssDNA deaminase inhibitors, primary screen, selectivity assay for APOBEC3G inhibitor project, biochemical, FAM/TAMRA oligo cleavage fluorescence; DNA dC->dU-editing enzyme APOBEC-3A (Homo sapiens), P31941; recombinant A3A, FAM/TAMRA ssDNA deamination fluorescence; inhibition, % at 20 µM; 0.41% of 330,000 active; AID 493011, 2011;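 active = at least 40% inhibition at 20 µM here, with at most 30% in a related deaminase screen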;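 also: plate controls were A3A with DMSO for no effect and wells lacking A3A enzyme for full effect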
Target sequence (P31941 whole entry, looked up): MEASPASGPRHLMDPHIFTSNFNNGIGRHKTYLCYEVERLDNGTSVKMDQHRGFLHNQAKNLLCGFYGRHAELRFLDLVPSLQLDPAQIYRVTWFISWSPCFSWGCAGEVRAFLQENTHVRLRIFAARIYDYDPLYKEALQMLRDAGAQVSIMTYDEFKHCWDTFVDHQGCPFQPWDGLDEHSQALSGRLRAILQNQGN
CendR NRP1 mod: modulators of CendR peptide binding to NRP-1, primary screen, biochemical, fluorescence polarization, uHTS; 0.85% of 360,000 active; inhibition, % at 25 µM; FAM-RPARPAR peptide binding to NRP-1;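 active = inhibition or corrected inhibition above about 18%, plus a signal ratio from 0.5 to 1.5, limit read from the data, passing the limit was not always enough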
APOBEC3G inh: APOBEC3G DNA deaminase inhibitors, primary screen, biochemical, fluorescence, single-stranded DNA substrate, uHTS | recombinant A3G, ssDNA deamination FAM/TAMRA fluorescence | 0.28% of 330,000 active | AID 493012, 2011 | DNA dC->dU-editing enzyme APOBEC-3G (Homo sapiens), Q9HC16 | inhibition, % at 20 µM;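 active = inhibition of at least 40% at 20 µM, with no more than 30% in the related APOBEC3A deaminase screen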;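 also: plate controls were DMSO wells with A3G for no effect and wells lacking A3G enzyme for full effect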
Target sequence (Q9HC16 whole entry, looked up): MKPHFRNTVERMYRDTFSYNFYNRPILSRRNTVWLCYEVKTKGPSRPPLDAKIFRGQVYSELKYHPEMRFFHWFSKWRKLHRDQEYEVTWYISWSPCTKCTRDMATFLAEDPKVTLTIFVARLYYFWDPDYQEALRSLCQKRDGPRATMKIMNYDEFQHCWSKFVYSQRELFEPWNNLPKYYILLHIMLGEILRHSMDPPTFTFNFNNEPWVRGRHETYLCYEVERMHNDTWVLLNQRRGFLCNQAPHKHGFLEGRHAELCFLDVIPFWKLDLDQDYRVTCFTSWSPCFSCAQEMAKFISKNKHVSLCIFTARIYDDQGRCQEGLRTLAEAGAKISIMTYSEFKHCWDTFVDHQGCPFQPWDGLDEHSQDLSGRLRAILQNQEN
APOBEC3A confirm: APOBEC3A deaminase inhibitors, retest, confirmation, selectivity assay for APOBEC3G inhibitor project, biochemical, single concentration, fluorescence readout; inhibition, % at 20 µM; 63% of 1,400 active; AID 493151, 2011; recombinant A3A, ssDNA deaminase UDG fluorescence assay; shares compounds with APOBEC3A inh;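 active = inhibition reaching a set limit, 80% of the first screen's cutoff, at 20 µM in any replicate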;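 also: plate controls were DMSO wells with A3A for no effect and wells lacking A3A enzyme for full effect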
UDG A3A counter: E. coli UDG inhibitors, confirmation, counter-screen for APOBEC3A inhibitor project, biochemical, single concentration, fluorescence, FAM/TAMRA oligo; shares compounds with APOBEC3A inh; UDG counterscreen, FAM/TAMRA uracil oligo fluorescence; inhibition, % at 20 µM; 1,000 tested, under 10 active; call rule not given here
Active calls of the source: *; x = no result shown.

SMILES	VLA-4 inh	MIN6 prolif	APOBEC3A inh	CendR NRP1 mod	APOBEC3G inh	APOBEC3A confirm	UDG A3A counter
CC(=O)C[C@@H](O)CC(=O)[C@@H]1OC(=O)[C@@H](C)CCCCc2ccccc21	30	-1	-6	-6	-5	x	x
CCN(CC(=O)Nc1cc(Cl)ccc1C)C(=O)c1cc([N+](=O)[O-])ccc1N1CCOCC1	-4	-3	80*	-7	3	0	x
CCN1CCN(S(=O)(=O)c2ccc(Cl)c(C(=O)Nc3ccccc3N3CCOCC3)c2)CC1	8	2	53*	-10	4	57*	-1
COC(=O)c1ccc(NC(=O)c2ccc(NC(=O)c3ccco3)cc2)cc1	-9	-3	7	3	25	x	x
O=C(/C=C/c1ccc([N+](=O)[O-])cc1)c1ccco1	9	-5	0	-12	-2	x	x
COc1ccc2oc(C(=O)OCC(=O)N(C)CC(=O)Nc3ccc(F)cc3)c(C)c2c1	3	-5	15	-6	10	x	x
O=C(CSc1nc(-c2ccc(F)cc2)cc(C(F)(F)F)n1)NCCN1CCOCC1	0	-3	1	5	0	x	x
COc1ccc2c(c1)cc(C(=O)N[C@@H](Cc1ccccc1)C(=O)O)n2C	6	-4	-5	16	-6	x	x
COc1ccc(CCCc2nnc(SCC(=O)Nc3ccc(C)c(C)c3)o2)cc1	0	-3	50*	-2	27	72*	4
C=CCN=C1N[C@@H](c2ccccc2)C(C(=O)OC)=C(C)N1CCOC	39	2	51*	4	6	71*	-4
CCN(CC)C(=O)c1ccc(/C=C/c2c[nH]c3ccccc23)[n+](C)c1	-165	0	42*	52	13	68*	4
O=C(CSc1cccc[n+]1[O-])C12CC3CC(CC(C3)C1)C2	-2	1	10	0	5	x	x
Cc1ccc(/C=N/Nc2nc(N3CCOCC3)nc(N3CCOCC3)n2)o1	2	2	53*	-2	-3	33*	2
CCN1CCN(c2ccc(S(=O)(=O)N3CCCCC3)cc2NC(=O)c2ccc(C)o2)CC1	7	0	63*	-4	7	71*	2
C#CCSc1nc(Cc2ccc(Cl)cc2)nc2ccccc12	5	-4	48*	-4	-2	-5	-2
CCCCN1C(=O)C(CC(=O)NCc2ccco2)CC(C(=O)N(C(C)C)C(C)C)=C1C (centres undefined)	x	x	x	2	x	x	x
Cc1cc(C)cc(N(C(=O)c2csnn2)C(C(=O)NC(C)(C)C)c2cccs2)c1 (centres undefined)	5	-3	68*	-6	-4	-4	1
CCSc1nc2[nH]ncc2c(=O)[nH]1	34	0	-1	-12	-4	x	x
CC(C)Oc1ccc(CNC(=S)N/N=C/c2cccnc2)cc1	-5	-1	-4	9	-3	x	x
Cc1ccn(C)c(=N)c1	16	-5	48*	10	10	56*	3
Cn1c(CNC(=O)c2ccco2)nnc1SCC(=O)N1c2ccccc2Sc2ccccc21	19	-1	63*	9	18	58*	-3
O=Cc1cn(-c2ccccc2)nc1-c1cc2c(ccc3ccccc32)oc1=O	3	-7	77*	-7	-8	-5	6
CCOc1ccc(C2C(C(=O)Nc3ccc(F)cc3)=C(C)Nc3nc(CCCO)nn32)cc1 (centres undefined)	4	-4	-1	-4	-6	x	x
CC(C)NC(=O)c1cc(C2CCCCN2C(=O)c2ccc(C(C)C)cc2)on1 (centres undefined)	x	x	x	7	x	x	x
Cc1nc(SCCOc2ccc(F)cc2)c2ccccc2n1	-7	-1	51*	8	15	76*	6
SMILES	VLA-4 inh	MIN6 prolif	APOBEC3A inh	CendR NRP1 mod	APOBEC3G inh	APOBEC3A confirm	UDG A3A counter
CCc1ccc(OCC(=O)N/N=C\c2ccco2)c([N+](=O)[O-])c1	5	-1	43*	-11	14	43*	3
CCc1ccc(NC(=O)Cn2nc(C(=O)O)c3ccccc3c2=O)cc1	3	-1	10	3	4	x	x
Cc1c(C)c(C)c(S(=O)(=O)NCCC(=O)N2CCN(Cc3ccc(C#N)cc3)CC2)c(C)c1C	5	1	1	7	-5	x	x
CC(C)Cc1nnc(NC(=O)Nc2ccccc2)s1	0	0	70*	13	-4	1	4
CSC1=NSC2=NC(=O)/C(=C/c3coc4ccc(O)cc4c3=O)C(=N)N12	-207	0	45*	137	23	36*	-7
O=C(O)c1cc2nc(-c3cccs3)cc(C(F)(F)F)n2n1	2	-2	74*	29*	-12	50*	-4
CCOc1cc(C2C3=C(CC(C)(C)CC3=O)N(CCCOC)C3=C2C(=O)CC(C)(C)C3)ccc1OC	10	-1	1	-5	5	x	x
O=C1CCc2cc(S(=O)(=O)Nc3ccccc3F)ccc2N1	6	0	99*	-5	6	0	x
CCN1CCN(c2ccc(S(=O)(=O)N3CCOCC3)cc2NC(=O)c2ccc(Cl)cc2Cl)CC1	-5	-2	45*	19	4	24	x
CCC(C)NC(=O)CSc1ccc(S(=O)(=O)N(C)C2CCCCC2)cn1 (centres undefined)	3	0	42*	3	-9	-4	2
C[N+](C)(C)CCCCCCC(=O)/C=N/O	9	-1	61*	9	15	67*	5
CCN(C(=O)CN1C(=O)/C(=C/c2ccccc2)SC1=S)C1CCS(=O)(=O)C1 (centres undefined)	6	-5	-3	-1	7	x	x
COc1cc(OC)cc(-c2nnc(SCC(=O)N(C(C)C)C(C)C)o2)c1	13	-1	90*	3	-3	0	0
COc1ccccc1CNC(=O)COc1ccc(S(=O)(=O)N2CCCC2)cc1	18	0	-3	10	-8	x	x
